Hit rate of the full screen: of about 2,800 compounds, fewer than 10 were called active. Roughly 7% stayed inconclusive and do not appear here. A selection follows. Unmarked numbers belong to inactive results. Calls follow the shape of the dose curve; as a rule, active = well fitted inhibition curve with a large enough effect; inconclusive = small, poorly fitted or top-dose-only effect; inactive = no such curve, though single readings can be large or run the other way.
Potency is read from the fitted curve at half-maximal effect.

The target in this assay is Metallo-beta-lactamase type 2 (Klebsiella pneumoniae) (UniProt C7C422). The experiment in a line: qHTS to identify inhibitors of the New Delhi Metallo-beta-lactamase (NDM): Nitrocefin screen against the machine-based learning selections. As to activity, negative = inhibition: % of control where 0% means no effect. Conditions: NDM-1 enzyme, nitrocefin hydrolysis, absorbance 485 nm; series mostly up to 38.4 µM; activity, negative = inhibition: at the top concentration. From the text: Assay Submitter (PI): James Inglese Ph.D., Patricia Dranchak Ph.D., Mahesh Aitha Ph.D. Assay Development and Screening Technology Laboratory (ADST) National Center for Advancing Translational Sciences (NCATS), Rockville, MD National Institute of Health (NIH), Bethesda, Maryland The metallo-beta-lactamases (MBL) are a main antibiotic resistance mechanism evolved by bacteria. There is an urgent clinical need for MBL inhibitors to mitigate this growing threat. To support a machine-based learning study, qHTS has been used to experimentally test inhibitors identified by prediction tools.
Sequence of Metallo-beta-lactamase type 2 (Klebsiella pneumoniae) (C7C422 whole entry, looked up): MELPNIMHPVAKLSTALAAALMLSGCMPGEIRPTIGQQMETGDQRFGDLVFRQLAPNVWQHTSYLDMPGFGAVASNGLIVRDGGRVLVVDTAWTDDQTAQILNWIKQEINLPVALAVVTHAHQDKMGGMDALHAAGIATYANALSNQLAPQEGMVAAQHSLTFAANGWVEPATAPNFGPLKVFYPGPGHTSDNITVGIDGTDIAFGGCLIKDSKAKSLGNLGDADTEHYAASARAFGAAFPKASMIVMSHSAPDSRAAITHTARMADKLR
PROTOCOL TABLE (as described by Inglese et al., 2007) SEQUENCE No. (e.g., 1, 2, 3, etc.); […] (e.g., enzyme, Incubation, Reagent, etc.); VALUE; DESCRIPTION Primary Screen 1; NDM-1; 4 uL of 3 nM enzyme [2 nM final] in 50 mM HEPES (pH 7.0), 1 uM […], 0.01% Tween20; Use BioRaptr to dispense into two sets of Aurora black, clear bottom high base 1536-well plates 2; Compounds; 23 nL; Use Pin Tool (Wako) to transfer DMSO control and library compounds in DMSO 3; Incubate; >30 min 4a; Reagent; 2 uL of 50 uM nitrocefin [16.7 uM final] to one set of assay plates 4b; Reagent; 2 uL of 150 uM meropenem [50 uM final] to second set of assay plates 5a; Incubate; 15 min 5b; Incubate; 30 min 6a; Detector; Absorbance at 485 nm (bandwidth = 5 nm, 25 flashes/well) on Tecan Infinity 6b; Detector; Absorbance at 300 nm (bandwidth = 5 nm, 25 flashes/well) on Tecan Infinity NOTES (numbers refer to sequence above) 1; Column 1 of each plate received assay buffer without enzyme and columns 2-48 received enzyme for a final assay concentration of 2 nM. 2; Control plate contained DMSO in columns 1, 2, 3, and 4. 3; Compound interaction with enzyme. 4; Nitrocefin and meropenem substrates were prepared in the same assay buffer as step 1 for a final assay concentration of 16.7 uM and 50 uM, respectively, and added to all wells across respective sets of assay plates. 5; Default reader settings were applied for absorbance read at 485 nm (nitrocefin) or 300 nm (meropenem), bandwidth = 5 nm, 25 flashes/well. References: Inglese J, Shamu CE, Guy RK. 2007. Reporting data from high-throughput screening of small-molecule libraries. Nat Chem Biol. doi:10.1038/nchembio0807-438 Yasgar A, Shinn P, Jadhav A, Auld D, Michael S, Zheng W, Austin CP, Inglese J, Simeonov A. 2008. Compound Management for Quantitative High-Throughput Screening. J Lab Autom 13:79 - 89. doi:10.1016/j.jala.2007.12.004
For orientation: In qHTS, concentration-response curves come from the screen itself.
On to `CC1(C(=O)NCCc2ccccn2)CCc2cnc(NCc3ccccc3)nc21` (centres undefined), for which the “activity, negative = inhibition” value is -0.0818% [at 57.5 µM].

Take `CCc1ncc(C(=O)N2CCN(c3ccc(Cl)c(Cl)c3)CC2)cn1`: the “activity, negative = inhibition” value was -4.54%. On to `CC(O)c1cc2n(n1)CCN(C1CCN(C(=O)c3cnccn3)CC1)C2` (centres undefined), for which the “activity, negative = inhibition” value was 29%. Take `COc1cccc(-c2cccc(CCOc3cnc4c(ccn4CC(=O)O)c3)c2)c1`: the “activity, negative = inhibition” value was -1.17% [at 57.5 µM]. The same measure, in the same setting: with `Cc1nc(C(=O)N2CCC(c3nnc(CN4CCCC4)n3C)CC2)cs1` the figure was -8.34%. For `Cc1ccc(C(=O)NC2CCN(c3ccc(F)cc3)C2=O)s1` (centres undefined), the “activity, negative = inhibition” value is -2.33%.

On to `Cc1ccc(O)c(CN2CC[C@@H](c3ccc(F)cc3)[C@H](O)C2)c1`, for which the “activity, negative = inhibition” value is -5.08%.

Regarding `Cc1[nH]c2ccc(C(=O)N3CC[C@@](C)(O)[C@@H](O)C3)cc2c1C`, the “activity, negative = inhibition” value is -0.0594%. Same read-out and setting: the same measure for `CN1C(=O)C(c2ccccc2)CC12CCN(C(=O)c1cccc(F)c1)CC2` (centres undefined): 5.03%. As to `Cc1noc(C)c1S(=O)(=O)N1C[C@@H](C(N)=O)[C@H](C2CCN(C)CC2)C1`, the “activity, negative = inhibition” value was 0.0336%. Same read-out and setting: with `CCCS(=O)(=O)N1CCC(Cc2nc(-c3cccnc3)n[nH]2)C1` (centres undefined) the figure was -6.34%. The same measure, in the same setting: the same measure for `O=C(Nc1ccc([C@H]2OCC(=O)N(C3CCOCC3)[C@@H]2CO)cc1)c1cnccn1`: 317% [at 57.5 µM]; for `CN(Cc1cc(-c2cccs2)n[nH]1)C(=O)c1cn(CCN)nn1`: 3.42%; for `CN(C)Cc1cn(C[C@H]2C[C@@H](NC(=O)c3nc4ccccc4s3)[C@H](O)[C@@H]2O)nn1`: -6.95%.

For `O=C(Nc1cccc(C(F)(F)F)c1)N[C@H]1CO[C@H]2[C@@H]1OC[C@@H]2Nc1nccc(-c2ccc(-c3ccccc3)cc2)n1`, the “activity, negative = inhibition” value is 3.13%. Same read-out and setting: with `COCCO[C@H]1C(=O)N(C2CCN(C(=O)c3cnccn3)CC2)[C@H]1c1ccncc1` the figure was 5.4%.

As to `COc1cccc(NC(=O)N[C@H](C)c2onc(-c3ccc(F)cc3)c2C(=O)O)c1`, the “activity, negative = inhibition” value is -18.1% [at 57.5 µM]. Still for that read-out and setting: the same measure for `Cn1cc(C(NC(=O)c2ccc3c(c2)ncn3CCO)C2CC(O)C2)cn1` (centres undefined): -11.3%; for `CCN(CC)C(=O)C[C@@H]1c2nc(NC(=O)N3CCOCC3)sc2C[C@@H]2[C@](C)(CO)[C@H](O)CC[C@]21C`: 7.87%. Still for that read-out and setting: the same measure for `COCCN1CCCC2(CCN(C(=O)c3ccccc3)C2)C1` (centres undefined): -3.5%; for `CN(C)c1ccc(-c2nnnn2[C@H]2CO[C@H]3[C@@H]2OC[C@@H]3NS(=O)(=O)c2ccc3ccccc3c2)cc1`: -2.44%; for `Cc1ccc(-n2nc(C)c([C@@H]3C=C[C@@H](NCc4cccc(C#N)c4)C3)c2C)cc1Cl`: 2.91% [at 57.5 µM]. Consider `O=C1CC(C(=O)O)C2(CCN(c3cc(C4CC4)ncn3)CC2)N1` (centres undefined), for which the “activity, negative = inhibition” value was -1.94%. Same read-out and setting: with `O=C(Cc1c[nH]c2ncc(-c3cccc(Cl)c3)cc12)NCc1cccnc1` the figure was 7.39% [at 57.5 µM]. Regarding `Cc1ccc2nc(C)cc(C(=O)N3CCC(c4cc(CC(=O)O)[nH]n4)CC3)c2c1`, the Potency is 9.45 µM (active). For `COc1ccccc1C(O)c1nc(Nc2ccc(Cl)cc2)n[nH]1` (centres undefined), the “activity, negative = inhibition” value was 3.08% [at 57.5 µM]. On the same count and under the same terms, with `COc1ccc2c(c1)nc1n2[C@@H](CNC(=O)c2ccncc2)COC1` the figure was 0.0321% [at 57.5 µM]; with `CC(=O)N1CC[C@H](c2nc3cc(C)ccc3o2)C1`, -5.97% [at 76.7 µM]. On the same count and under the same terms, the same measure for `NC(=O)C1CCCN(CCNc2cc(-c3ccccc3)nc3ccnn23)C1` (centres undefined): 2.07%. The same measure, in the same setting: the same measure for `O=C(N[C@@H]1CCN(Cc2cccc3nonc23)C[C@H]1O)c1cccnc1`: -1.15%; for `CCO[C@H]1C[C@@H](O)C12CCN(C(=O)c1cc(S(N)(=O)=O)ccc1F)CC2`: 1.64%. In the case of `COc1ccc(OC)c(CN2CCC3(CC2)Nc2ccccc2NC3=O)c1`, the “activity, negative = inhibition” value is -1.47%. On the same count and under the same terms, with `O=C(O)c1cccc(-c2n[nH]c3c2CC(=O)N(c2ccccc2)C3)c1` the figure was -14.2% [at 57.5 µM].

With `O=C(O)CN1CCC[C@]2(C(=O)O)CN(Cc3cccc(O)c3)CC[C@@H]12`, the Potency was 3.35 µM (active).

As to `Clc1cccc(-c2cnc([C@@H]3COCCN3Cc3cnc[nH]3)[nH]2)c1`, the Potency is 13.7 µM (active). As to `Cn1ccc2c(C(=O)NCCc3cnc[nH]3)nc(-c3cccnc3)cc21`, the “activity, negative = inhibition” value is 0.339% [at 57.5 µM]. Same read-out and setting: the same measure for `COCCNC(=O)C[C@@H]1O[C@H](CNC(=O)c2cccc(F)c2)[C@@H](O)[C@H]1O`: -2.43% [at 57.5 µM]; for `O=C(Cc1ccccc1)Nc1ccnn1C1CCN(Cc2ccc3cccc(F)c3n2)CC1`: -1.06%. Same read-out and setting: the same measure for `O=C(c1ccccc1Cl)N1CCCC(c2nn(-c3ccccc3)c(=O)[nH]2)C1` (centres undefined): -3.71%; for `O=C(Cc1ccccc1C(F)(F)F)N1CCC2(CC1)[C@H](O)C[C@@H]2O`: -5.52%; for `N#Cc1cccc(CN2CCOC[C@H]2c2ncc(-c3ccccc3)[nH]2)c1`: 1.13% [at 57.5 µM].

With `C[C@@H](c1ccccc1)N1C(=O)[C@@H]2CN(C(=O)c3ccco3)CCN2C1=O`, the “activity, negative = inhibition” value is -7.93% [at 57.5 µM]. In the case of `O=C(N[C@H]1[C@H](O)[C@H](O)C[C@@H]1c1cccnc1)c1ccccn1`, the “activity, negative = inhibition” value was -2.52% [at 57.5 µM]. Still for that read-out and setting: with `Cc1nc(C2CCCCN2C(=O)Cc2ccccc2)n[nH]1` (centres undefined) the figure was 8.61%; with `O=C(C1CC1)N1CCC2(CC1)CCN(CCc1ccccc1)c1ccccc1O2`, 49.1%; with `Cc1cnc(C(=O)N2CCC(N3C(=O)C4(CCCC4)C3c3ccccc3)CC2)cn1` (centres undefined), 0.565%. Still for that read-out and setting: with `O=C(NC1CC(=O)N(CCc2cccc(Cl)c2)C1)c1ccsc1` (centres undefined) the figure was 1.1%. On the same count and under the same terms, the same measure for `O=C1Nc2cc(Cl)ccc2C(=O)N2CCN(C(=O)c3ccccc3)C[C@H]12`: -14.3% [at 57.5 µM]; for `COc1nc(C)c(C(=O)N2CCC(c3[nH]ncc3-c3ccccc3)CC2)s1`: 0.575%.

The values above are taken from PubChem BioAssay AID1794844 (National Center for Advancing Translational Sciences (NCATS), 2023).
